Assay results: PubChem BioAssay AID1920062 (Sanford-Burnham Center for Chemical Genomics, 2024)
Out of some 370,000 compounds screened, about 400 (0.11%) were called active.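 The calls were made as follows: active = activation at 10 µM reaching about 35% in either raw or pattern-adjusted values (limit read from the data); inactive = the rest.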 What follows is part of a selection rich in actives, with near analogues and random picks from the rest.

These molecules were tested against Atrial natriuretic peptide receptor 2 (Homo sapiens) (UniProt P20594) (assay: human GC-B receptor activators, primary screen, HEK293 GC-B cells, cGMP TR-FRET, EC30 CNP (AID 1920062)). Details: at 10 µM, stronger effect = higher value, 0% at EC30 CNP, 100% saturating CNP.
Sequence of Atrial natriuretic peptide receptor 2 (Homo sapiens) (P20594 whole entry, looked up): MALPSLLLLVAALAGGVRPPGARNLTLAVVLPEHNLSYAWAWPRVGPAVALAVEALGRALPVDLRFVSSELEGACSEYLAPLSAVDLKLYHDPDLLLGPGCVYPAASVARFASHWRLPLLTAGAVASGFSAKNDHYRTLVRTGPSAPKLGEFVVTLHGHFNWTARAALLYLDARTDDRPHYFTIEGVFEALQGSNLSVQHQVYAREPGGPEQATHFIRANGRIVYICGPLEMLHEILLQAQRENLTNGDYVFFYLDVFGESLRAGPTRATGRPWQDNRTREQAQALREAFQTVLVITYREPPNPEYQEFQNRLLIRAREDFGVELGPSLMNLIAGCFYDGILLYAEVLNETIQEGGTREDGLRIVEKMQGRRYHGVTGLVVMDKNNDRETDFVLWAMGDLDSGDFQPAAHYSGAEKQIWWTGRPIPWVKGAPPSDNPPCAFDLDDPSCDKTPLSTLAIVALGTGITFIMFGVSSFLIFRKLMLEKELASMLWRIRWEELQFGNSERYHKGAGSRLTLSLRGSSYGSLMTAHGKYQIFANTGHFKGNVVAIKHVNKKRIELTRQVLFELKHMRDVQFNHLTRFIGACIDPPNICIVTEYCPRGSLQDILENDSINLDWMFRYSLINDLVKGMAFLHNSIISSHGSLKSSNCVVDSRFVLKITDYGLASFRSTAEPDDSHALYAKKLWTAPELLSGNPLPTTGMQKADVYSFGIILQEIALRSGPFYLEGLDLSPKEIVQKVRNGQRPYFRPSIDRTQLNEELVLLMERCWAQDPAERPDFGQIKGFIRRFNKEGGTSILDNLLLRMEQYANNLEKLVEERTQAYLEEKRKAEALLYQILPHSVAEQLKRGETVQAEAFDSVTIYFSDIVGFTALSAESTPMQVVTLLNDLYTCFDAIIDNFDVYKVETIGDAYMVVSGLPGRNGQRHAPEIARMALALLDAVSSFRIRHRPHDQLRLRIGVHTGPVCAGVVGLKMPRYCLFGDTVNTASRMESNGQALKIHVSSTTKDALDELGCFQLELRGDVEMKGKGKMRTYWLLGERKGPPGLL

activation, inactive:
O=C(Oc1ccc(C(=S)N2CCOCC2)cc1)c1ccc(F)cc1 -0.5%, Cc1ccccc1NC(=O)COC(=O)c1ccc(Sc2ncn[nH]2)c([N+](=O)[O-])c1 -1.97%, CCNC(=O)C1(C)CCN(C(=O)c2ccccc2)C1 (stereo not given) 1.62%, O=C(NCc1ccncc1)C1CCCN(S(=O)(=O)c2ccc(Br)cc2)C1 (stereo not given) -0.66%, CC(=O)Nc1ccc(S(=O)(=O)NC2(C(F)(F)F)C(=O)Nc3c2c(=O)[nH]c(=O)n3Cc2ccccc2)cc1 (stereo not given) -0.18%, CCOC(=O)c1ccccc1NC(=O)COC(=O)C(Cc1c[nH]c2ccccc12)NC(C)=O (stereo not given) -17.1%, CCn1c(/C=C/Nc2ccccc2)[n+](CC)c2ccc(C(=O)OCC(F)(F)F)cc21 -2.59%, CCC(C)(C)NC(=O)C(c1cccc(OC)c1OC)N(CC(C)C)C(=O)CCC(=O)Nc1cc(C)on1 (stereo not given) -7.74%, CS(=O)(=O)Nc1ccccc1N=C(c1ccccc1)c1ccccc1 4.92%, COC(=O)CN(c1cccc(C(C)=O)c1)S(C)(=O)=O -0.3%, COc1ccnc2c1c(=O)n(Cc1cccc(F)c1)c(=O)n2C 9.01%, O=c1c2ccccc2c(-c2ccc(Br)cc2)nn1Cc1ccccc1 0.94%, CC(=O)Nc1ccc(/C(C)=N/NC(=O)CN(c2ccccc2Br)S(C)(=O)=O)cc1 1.02%, COc1cc(CCC(=O)N2CCN(c3ccccc3Cl)CC2)cc(OC)c1OC -3.86%, CCCCNC(=O)c1nc(C2CCN(S(=O)(=O)c3ccc(F)c(F)c3)CC2)oc1-c1cccc(C(F)(F)F)c1 1.59%, Cc1cc(Cl)ccc1OCc1nc(-c2ccncc2)no1 -5.32%, C[C@@H]1COc2cccc(N3CCCC3)c2S(=O)(=O)N1C 0.41%, COC(=O)c1ccc2nc(-c3ccc(C)cc3)c(Cc3ccc(OC)cc3C)n2c1 17.2%, O=C(NCc1cc(C(F)(F)F)cc(C(F)(F)F)c1)C1CC(c2cccc(F)c2)=NO1 (stereo not given) 4.68%, O=S1(=O)c2c(cccc2N2CCCCC2)O[C@H](COCc2ccccc2)CN1C1CC1 2.03%, CC1(c2ccc(Cl)cc2Cl)NC(=O)N(CC(=O)Nc2cccnc2Cl)C1=O (stereo not given) 3.74%, CC(C)(C)c1ccc(C(=O)NCC(=O)OCN2C(=O)c3ccccc3C2=O)cc1 -3.65%, CN(CC(=O)Nc1ccccc1Cl)C(=O)COc1cccc2c1OC(C)(C)C2 -1.31%, COc1ccc(C2c3ccc(O)cc3Oc3ncn(CCCO)c(=N)c32)cc1OC (stereo not given) 2.6%, COc1ccccc1C(=O)CSc1nnc(-c2ccccn2)n1-c1ccccc1 -3.37%
